Results filed as inconclusive are left out. Calls of active or inactive are those of the source.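 The calls were made as follows, unless noted: active = viability at or below 10% of carrier control in both of two separate runs; inconclusive = viability at or below 10% in only one of the two runs; inactive = the rest.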
What was measured:
[1] = reducers of endogenous Her2 protein level, primary screen, SKBR3 breast tumor cells, AlphaScreen, ATP viability (AID 461;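 active = Her2 level under about 52% in both replicate screens, with viability over 70% of control, limit read from the data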;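 as to Her2 level: lower value means less Her2 protein in the cells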;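 as to viability: percent of carrier control wells set as 100% viability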); conditions: 18-24 h, measured here: SKBR3 viability, ATP luminescence, at 10 µM
[2] = molecular target: Receptor tyrosine-protein kinase erbB-2 (Homo sapiens) (UniProt P04626); experiment: as above; conditions: 18-24 h, at 10 µM, stronger effect = lower value
Receptor tyrosine-protein kinase erbB-2 (Homo sapiens), sequence (P04626 whole entry, looked up): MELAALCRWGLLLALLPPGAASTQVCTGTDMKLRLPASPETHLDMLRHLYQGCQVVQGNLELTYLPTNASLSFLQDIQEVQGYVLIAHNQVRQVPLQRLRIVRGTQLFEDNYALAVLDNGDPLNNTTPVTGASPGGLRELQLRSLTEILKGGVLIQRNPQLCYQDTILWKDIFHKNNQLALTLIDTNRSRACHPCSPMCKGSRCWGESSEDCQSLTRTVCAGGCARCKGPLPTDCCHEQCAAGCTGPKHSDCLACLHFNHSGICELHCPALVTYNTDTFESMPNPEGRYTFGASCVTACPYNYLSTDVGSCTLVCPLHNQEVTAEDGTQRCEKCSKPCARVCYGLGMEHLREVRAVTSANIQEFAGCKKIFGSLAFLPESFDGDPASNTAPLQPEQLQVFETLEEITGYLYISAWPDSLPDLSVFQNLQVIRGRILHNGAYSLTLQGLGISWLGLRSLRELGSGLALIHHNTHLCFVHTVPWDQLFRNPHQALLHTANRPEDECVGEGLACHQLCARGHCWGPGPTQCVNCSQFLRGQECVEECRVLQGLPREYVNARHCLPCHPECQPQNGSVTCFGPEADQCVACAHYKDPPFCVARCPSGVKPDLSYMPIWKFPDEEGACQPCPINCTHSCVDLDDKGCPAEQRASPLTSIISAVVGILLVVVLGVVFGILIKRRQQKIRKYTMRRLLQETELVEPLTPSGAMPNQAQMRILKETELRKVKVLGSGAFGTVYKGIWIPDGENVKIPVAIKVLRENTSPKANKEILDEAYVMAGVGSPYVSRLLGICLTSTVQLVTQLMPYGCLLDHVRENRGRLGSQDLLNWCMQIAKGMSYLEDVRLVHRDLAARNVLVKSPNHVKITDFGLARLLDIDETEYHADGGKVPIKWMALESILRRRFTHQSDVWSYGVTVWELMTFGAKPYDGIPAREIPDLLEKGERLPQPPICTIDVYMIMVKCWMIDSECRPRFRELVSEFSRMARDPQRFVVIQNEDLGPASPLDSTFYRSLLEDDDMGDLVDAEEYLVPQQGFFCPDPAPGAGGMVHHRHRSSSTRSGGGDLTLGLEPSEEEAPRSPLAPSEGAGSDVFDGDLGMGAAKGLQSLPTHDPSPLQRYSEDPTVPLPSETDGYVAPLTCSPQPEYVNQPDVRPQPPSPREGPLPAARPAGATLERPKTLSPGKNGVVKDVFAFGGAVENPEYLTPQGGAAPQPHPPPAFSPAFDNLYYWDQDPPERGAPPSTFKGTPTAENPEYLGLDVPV

[3] = SK-BR-3 cell growth inhibitors, pilot screen, 24 h, human (AID 572); conditions: SK-BR-3 viability, CellTiter-Glo luminescence, at 10 µM, stronger effect = lower value;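 also: compound exposure lasted between 18 and 24 h rather than exactly 24 h; 100% = carrier-treated control wells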
[4] = HUVEC growth inhibition – cell-based, human, primary screen (AID 575;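 active = viability at or below 30% in both replicate assays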;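 also: 100% = median of untreated cell wells with 0.1% DMSO on each plate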); conditions: HUVEC proliferation, CellTiter-Glo luminescence, 72 h; at 10 µM; stronger effect = lower value
[5] = growth inhibitors of H69AR lung tumor, primary screen, human, duplicate replicates (AID 580;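 active = viability at or under a set limit in both replicates, limit being median viability minus 3 SD, cut at about 48% in these data, passing the limit was not always enough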;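 also: 100% = mean luminescence of untreated wells and 0% = no signal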); conditions: H69AR lung tumor cells viability, ATP luminescence, 72 h; at 10 µM; stronger effect = lower value
[6] = reversal of MRP1-mediated doxorubicin resistance, pilot screen, H69AR cells, doxorubicin co-treatment (AID 601;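 active = viability loss from added drug above about 55%, and viability with drug at most 40%, in both replicates, limit read from the data, passing the limit was not always enough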); conditions: CellTiter-Glo, 72 h, at 10 µM; for differential viability (reversal): stronger effect = higher value
[7] = 384-well plate pilot, post-Golgi transport modulator project, inhibition of yeast transport mutant growth (AID 636; in the data active = inhibition above about 31%); conditions: absorbance 615 nm, about 18 h, stronger effect = higher value
[8] = growth suppression of yeast trafficking mutant, preliminary HTS, modulators of trafficking downstream of Golgi apparatus project, 1536-format plate, OD 615 nm (AID 637; in the data active = inhibition above about 30%); conditions: yeast transport mutant growth, absorbance 615 nm, 18 h; stronger effect = higher value
[9] = OD615 S. cerevisiae growth inhibition, permissive medium, pilot counter-assay, permissive growth control for S. cerevisiae lifespan shortening project (AID 705;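 active = growth inhibition above 25% in both replicates, a cutoff set 3 SD above the mean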); conditions: OD615, 24 h, at 10 µM, stronger effect = higher value
[10] = Restrictive medium S. cerevisiae growth inhibition, OD615, pilot screen of yeast lifespan reduction project, restrictive growth control (AID 706;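 active = growth inhibition above a set limit, 3 SD over mean compound inhibition, in both replicates, cut at about 43% in these data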;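 also: modified DeaD lifespan yeast strain shifted to restrictive glucose medium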); conditions: OD615, 48 h, at 10 µM, stronger effect = higher value
[11] = viability gain of MRP-1-high H69AR cells under doxorubicin, pilot screen, MRP-1 activator project, CellTiter-Glo, duplicate (AID 807;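 active = viability increase at or above a cutoff of the median across tested compounds plus 3 SD, cut at about 8.5% in these data, passing the limit was not always enough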;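 also: compound pretreatment 18-22 h then 72 h combined with doxorubicin; 0% = doxorubicin alone and 100% = vehicle without doxorubicin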); conditions: H69AR viability with doxorubicin, CellTiter-Glo luminescence; at 10 µM; stronger effect = higher value
[12] = growth suppression of beta-catenin knockout HCT116, pilot screen, human colon tumor cells (AID 823;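 active = cell viability at or below a set limit in both duplicate runs, the limit being the all-compound median minus 4 SD, cut at about 23% in these data, passing the limit was not always enough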;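 also: 0% = wells killed by 20 µM Hyamine and 100% = untreated DMSO cell wells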); conditions: CellTiter-Glo, 60 h, at 10 µM, stronger effect = lower value
[13] = growth suppression of PTEN-deleted HCT116, pilot screen, cell-based, HCT116 clonal line, CellTiter-Glo (AID 824;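 active = viability at or below 27.92% in each of two runs, the all-compound median minus 4 SD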;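 also: 0% = 20 µM Hyamine control and 100% = vehicle cell control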); conditions: 60 h, at 10 µM, stronger effect = lower value
[14] = inhibitors of the yeast RAM network, pilot screen, dse1pr::URA3 reporter, 5-FOA selection (AID 869;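 active = inhibition over a set limit, the all-compound mean plus 3 SD, in both replicate runs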;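 also: 0% = DMSO wells with no growth and 100% = 10 µM 1-NA-PP1 with full growth; RAM network block rescues cells from 5-FOA so hits raise OD615 growth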); conditions: S. cerevisiae dse1pr::URA3 5-FOA growth, OD615, 2 d; at 10 µM; stronger effect = higher value; strain carries analog-sensitive mutant Cbk1 kinase
[15] = RAM signaling pathway blockade in yeast – S. cerevisiae, Pdr1DBD-CYC8 efflux-inhibited sensitized strain, primary screen (AID 1298;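 active = RAM network inhibition above 8.4% in each of two replicates, 3 SD over the compound average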;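 also: 0% = DMSO untreated cells without growth and 100% = 10 µM 1-NA-PP1 full growth; higher means more yeast growth rescued from 5-FOA killing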); conditions: S. cerevisiae cbk1-as DSE1-URA3 strain, 5-FOA growth OD615, 2 d; at 50 µM; stronger effect = higher value
[16] = H69AR cells + 2 uM doxorubicin, measured here: viability with 2 uM doxorubicin, stronger effect = lower value
[17] = H69AR cells, compound alone cytotoxicity

Compound | viability [1] [%] | Her2 level [2] | viability [3] | viability [4] | viability [5] | differential viability (reversal) ([6]; H69AR cells + 2 uM doxorubicin) | viability [6, 16] [%] | viability [6, 17] [%] | inhibition [7] | inhibition [8] | growth inhibition [9] | growth inhibition [10] | viability increase [11] | viability [12] | viability [13] | inhibition [14] | RAM network inhibition [15]
COc1ccc(CCNC(=O)c2cc3sc(Cl)cc3n2C)cc1OC | 89.5 | 94% (inactive) | 89.5% (inactive) | 98.3% (inactive) | 90.7% (inactive) | -3.9% (inactive) | 94.6 | 90.7 | -3.59% (inactive) | -8% (inactive) | -5.07% (inactive) | 12.9% (inactive) | 3.32% (inactive) | 65.2% (inactive) | 77.3% (inactive) | 0.605% (inactive) | 1.25% (inactive)
CCOc1ccc(N(CC(=O)NCc2ccco2)S(=O)(=O)c2ccc(OC)c(OC)c2)cc1 | 79 | 85% (inactive) | 79% (inactive) | 89.3% (inactive) | 83.7% (inactive) | 0.495% (inactive) | 83.2 | 83.7 | -3.51% (inactive) | -6.5% (inactive) | -3.81% (inactive) | -16.6% (inactive) | -4.63% (inactive) | 94.7% (inactive) | 90.4% (inactive) | 2.28% (inactive) | 2.74% (inactive)
C=CCSc1nnc(-c2cccnc2)o1 | 95 | 99.5% (inactive) | 95% (inactive) | 103% (inactive) | 96.9% (inactive) | 9.17% (inactive) | 87.8 | 96.9 | -5.6% (inactive) | 9% (inactive) | -1.77% (inactive) | 7.71% (inactive) | -1.02% (inactive) | 101% (inactive) | 101% (inactive) | 0.94% (inactive) | 0.16% (inactive)
O=C(Nc1ccc(N2CCCC2)cc1)c1ccc(Br)o1 | 93.5 | 93.5% (inactive) | 93.5% (inactive) | 94.3% (inactive) | 101% (inactive) | 15.6% (inactive) | 85.2 | 101 | 0.27% (inactive) | 1.97% (inactive) | 3.95% (inactive) | 14.9% (inactive) | -0.48% (inactive) | 94% (inactive) | 92.3% (inactive) | 3.5% (inactive) | 6.03% (inactive)
Oc1ccc2ccccc2c1CN1CCN(c2ccccc2F)CC1 | 110 | 90% (inactive) | 110% (inactive) | 90.1% (inactive) | 76.6% (inactive) | 3.1% (inactive) | 73.5 | 76.6 | -3.47% (inactive) | -0.33% (inactive) | -13.8% (inactive) | -10.6% (inactive) | -5.72% (inactive) | 95.4% (inactive) | 93.9% (inactive) | 0.72% (inactive) | 0.16% (inactive)
Cc1cc(C)c(C#N)c(SCC(=O)Nc2ccc(S(=O)(=O)Nc3onc(C)c3C)cc2)n1 | 90.5 | 97% (inactive) | 90.5% (inactive) | 82.4% (inactive) | 87.4% (inactive) | -9.41% (inactive) | 96.8 | 87.4 | -3.73% (inactive) | 0.33% (inactive) | -1.4% (inactive) | 7.54% (inactive) | -0.72% (inactive) | 109% (inactive) | 100% (inactive) | 1.98% (inactive) | 2.19% (inactive)
CCCC(=O)NCCc1cc2c(C)ccc(C)c2[nH]c1=O | 106 | 93% (inactive) | 106% (inactive) | 110% (inactive) | 98.8% (inactive) | 12.1% (inactive) | 86.7 | 98.8 | -5.6% (inactive) | 9.33% (inactive) | -4.56% (inactive) | -10.1% (inactive) | -0.5% (inactive) | 111% (inactive) | 103% (inactive) | 0.625% (inactive) | 0.95% (inactive)
CC1=C(C(=O)Nc2ccc(F)cc2)C(c2cccc(C)c2)n2nc(CCCO)nc2N1 (stereo not given) | 87.5 | 91.5% (inactive) | 87.5% (inactive) | 79% (inactive) | 94% (inactive) | 1.5% (inactive) | 92.5 | 94 | -3.73% (inactive) | -2.83% (inactive) | -1.56% (inactive) | -3% (inactive) | -0.66% (inactive) | 98.2% (inactive) | 100% (inactive) | -0.19% (inactive) | 1.3% (inactive)
CCOCCn1c(CN2CCN(CC)CC2)nc2c1c(=O)n(C)c(=O)n2C | 121 | 109% (inactive) | 121% (inactive) | 94.2% (inactive) | 91.8% (inactive) | 4.7% (inactive) | 87.1 | 91.8 | -1.6% (inactive) | -4.33% (inactive) | 5.99% (inactive) | 1.91% (inactive) | -1.7% (inactive) | 103% (inactive) | 97.6% (inactive) | 1.31% (inactive) | -1.34% (inactive)
CCOc1ccc(N(CC(=O)NC2CCCC(C)C2C)S(=O)(=O)c2c(C)noc2C)cc1 (stereo not given) | 89.5 | 81.5% (inactive) | 89.5% (inactive) | 64.3% (inactive) | 73.1% (inactive) | 6.81% (inactive) | 66.3 | 73.1 | 1.41% (inactive) | 13.5% (inactive) | -9.98% (inactive) | -14.4% (inactive) | -1.09% (inactive) | 82.8% (inactive) | 83.6% (inactive) | 0.98% (inactive) | 6.62% (inactive)
COCCNC(=O)C(C)N(c1ccc(Oc2ccccc2)cc1)S(C)(=O)=O (stereo not given) | 112 | 95.5% (inactive) | 112% (inactive) | 102% (inactive) | 96.5% (inactive) | 7.53% (inactive) | 89 | 96.5 | -0.65% (inactive) | 3.44% (inactive) | -4.62% (inactive) | 4.17% (inactive) | -0.82% (inactive) | 90.7% (inactive) | 91.6% (inactive) | -0.1% (inactive) | 3.42% (inactive)
CC(=O)c1cccc(NC(=O)CCOc2ccccc2)c1 | 96 | 121% (inactive) | 96% (inactive) | 106% (inactive) | 98.3% (inactive) | 1.96% (inactive) | 96.3 | 98.3 | 1.04% (inactive) | -12.8% (inactive) | 5.62% (inactive) | 4.36% (inactive) | -1.33% (inactive) | 102% (inactive) | 95% (inactive) | 1.27% (inactive) | 1.57% (inactive)
CCCCC(=O)NCCc1cc2c(C)ccc(C)c2[nH]c1=O | 101 | 95% (inactive) | 101% (inactive) | 119% (inactive) | 85.1% (inactive) | 1.76% (inactive) | 83.4 | 85.1 | -5.07% (inactive) | 1.67% (inactive) | -2.27% (inactive) | -13.3% (inactive) | 0.28% (inactive) | 109% (inactive) | 106% (inactive) | 1.61% (inactive) | 0.32% (inactive)
COC(=O)c1oc2ccc(Br)cc2c1NC(C)=O | 94 | 81% (inactive) | 94% (inactive) | 96.1% (inactive) | 98.2% (inactive) | 3.47% (inactive) | 94.7 | 98.2 | -4% (inactive) | 1.33% (inactive) | -7.17% (inactive) | 0.76% (inactive) | 1.21% (inactive) | 102% (inactive) | 98.4% (inactive) | 0.08% (inactive) | 2.66% (inactive)
CCOC(=O)N1CCN(C(=O)CSc2nnc(COc3ccccc3)o2)CC1 | 92.5 | 89.5% (inactive) | 92.5% (inactive) | 95.2% (inactive) | 97.2% (inactive) | 9.01% (inactive) | 88.2 | 97.2 | 2.67% (inactive) | -7.21% (inactive) | -8.08% (inactive) | 1.67% (inactive) | 1.41% (inactive) | 99.4% (inactive) | 100% (inactive) | -0.34% (inactive) | 7.1% (inactive)
Cc1cc2nc(-c3ccco3)cc(C(F)(F)F)n2n1 | 93.5 | 90% (inactive) | 93.5% (inactive) | 102% (inactive) | 93.3% (inactive) | 6.71% (inactive) | 86.6 | 93.3 | 1.28% (inactive) | 8.17% (inactive) | -17.4% (inactive) | -8.99% (inactive) | 1.14% (inactive) | 105% (inactive) | 105% (inactive) | 1.89% (inactive) | 2.83% (inactive)
O=C(Nc1nnc(-c2ccc(Cl)cc2)o1)C1CCCCC1 | 87.5 | 99% (inactive) | 87.5% (inactive) | 67% (inactive) | 69.2% (inactive) | -17.3% (inactive) | 86.5 | 69.2 | -7.2% (inactive) | -2.33% (inactive) | 4.85% (inactive) | 8.62% (inactive) | -1.38% (inactive) | 54.2% (inactive) | 58.2% (inactive) | 1.51% (inactive) | 1.36% (inactive)
CCC1CCCCN1CCNS(=O)(=O)c1ccc2c(c1)oc(=O)n2C (stereo not given) | 91.5 | 84.5% (inactive) | 91.5% (inactive) | 79.8% (inactive) | 85.2% (inactive) | 0.025% (inactive) | 85.1 | 85.2 | -1.28% (inactive) | 0.67% (inactive) | -0.855% (inactive) | -5.11% (inactive) | -2.8% (inactive) | 97.9% (inactive) | 95.1% (inactive) | 2.01% (inactive) | -1.43% (inactive)
Cc1ccc(-c2cc(C(F)(F)F)n3nc(C(=O)N4CCCC4)cc3n2)cc1 | 101 | 84.5% (inactive) | 101% (inactive) | 108% (inactive) | 111% (inactive) | 11.3% (inactive) | 100 | 111 | -0.68% (inactive) | 3.65% (inactive) | -13.3% (inactive) | 1.45% (inactive) | -2.2% (inactive) | 96.9% (inactive) | 89% (inactive) | 1.95% (inactive) | 4.14% (inactive)
CCC(C)C(NC(=O)C1CCC(C)CC1)C(=O)NCc1cccnc1 (stereo not given) | 99 | 87.5% (inactive) | 99% (inactive) | 82.4% (inactive) | 102% (inactive) | 5.36% (inactive) | 96.3 | 102 | -6.89% (inactive) | 3.17% (inactive) | -12.5% (inactive) | -2.67% (inactive) | -0.91% (inactive) | 86.4% (inactive) | 87.7% (inactive) | 0.265% (inactive) | 4.7% (inactive)

Source: PubChem BioAssay
